Results on four molecules are retold here after PubChem BioAssay (EPA / NIEHS).

Holding throughout (conditions): mRNA level, 48 h; actives raise or lower the signal
Read-out in assay [1]: Glutathione S-Transferase (GSTA2), GSTA2 (gene 2939)
Put plainly: LTEA_HepaRG_GSTA2: Life Technologies and Expression Analysis (LTEA) Assay for Glutathione S-Transferase (GSTA2) using HepaRG (AID 2283497). The procedure, abridged: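 qRT-PCR readout of GSTA2 transcript, normalized to three housekeeping genes, fitted bidirectionally against 0.5% DMSO baseline. Differentiated HepaRG cells received compound for 48 h at 8 concentrations (top 100 uM, half-log steps).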

Read-out in assay [2]: Glutamate-cysteine ligase catalytic (GCLC), GCLC (gene 2729)
Put plainly: LTEA_HepaRG_GCLC: Life Technologies and Expression Analysis (LTEA) Assay for Glutamate-cysteine ligase catalytic (GCLC) using HepaRG (AID 2283498). In outline:
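HepaRG, 48 h exposure, 8-pt half-log series from 100 uM, 0.5% DMSO vehicle; TaqMan qRT-PCR for GCLC mRNA, housekeeping-normalized; bidirectional curve fit vs DMSO baseline.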

Read-out in assay [3]: growth arrest and DNA damage 45 (GADD45G), GADD45G (gene 10912)
Put plainly: LTEA_HepaRG_GADD45G: Life Technologies and Expression Analysis (LTEA) Assay for growth arrest and DNA damage 45 (GADD45G) using HepaRG (AID 2283499). In outline: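 Gain or loss of GADD45G mRNA, quantified by TaqMan qRT-PCR against three housekeeping genes, is fitted in both directions relative to 0.5% DMSO. Human HepaRG cultures receive test chemical for 48 h at up to 100 uM.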

Read-out in assay [4]: Glutamate-cysteine ligase regulatory (GCLM), GCLM (gene 2730)
Put plainly: LTEA_HepaRG_GCLM: Life Technologies and Expression Analysis (LTEA) Assay for Glutamate-cysteine ligase regulatory (GCLM) using HepaRG (AID 2283500). In outline: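 HepaRG, 48 h dosing, 100 uM top, half-log x8, 0.5% DMSO vehicle. Readout: GCLM mRNA by TaqMan qRT-PCR, housekeeping-normalized (ACTB/GAPDH/POLR2A). Curves fit bidirectionally vs DMSO baseline.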

Read-out in assay [5]: Heat shock 70 kDa protein 1 (HSPA1A), gene 3303
Put plainly: LTEA_HepaRG_HSPA1A: Life Technologies and Expression Analysis (LTEA) Assay for Heat shock 70 kDa protein 1 (HSPA1A) using HepaRG (AID 2283502). In outline:
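HepaRG, 48 h exposure, 8-pt half-log CRC from 100 uM in 0.5% DMSO, duplicates. Readout: TaqMan qRT-PCR of HSPA1A mRNA, housekeeping-normalized (ACTB/GAPDH/POLR2A). Bidirectional fit vs 0.5% DMSO baseline.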

Read-out in assay [6]: Hypoxia-inducible factor 1-alpha (Homo sapiens) (UniProt Q16665)
Put plainly: LTEA_HepaRG_HIF1A: Life Technologies and Expression Analysis (LTEA) Assay for Hypoxia-inducible factor 1 (HIF1A) Trancription factor using HepaRG (AID 2283503). The procedure, abridged:
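Gain- or loss-of-signal HIF1A mRNA changes are fitted against a DMSO baseline. HepaRG cultures receive eight concentrations, highest 100 uM, for 48 h in serum-free induction medium with 0.5% DMSO.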

Read-out in assay [7]: 3-Hydroxy-3-Methylglutaryl-CoA Synthase 2 (HMGCS2), HMGCS2 (gene 3158)
In words: LTEA_HepaRG_HMGCS2: Life Technologies and Expression Analysis (LTEA) Assay for 3-Hydroxy-3-Methylglutaryl-CoA Synthase 2 (HMGCS2) using HepaRG (AID 2283504). The procedure, abridged:
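HepaRG, plated 48 h then switched to serum-free induction media; cmpd 8-pt, max 100 uM, 1/2-log, 0.5% DMSO, n=2, 48 h. HMGCS2 mRNA by Fluidigm TaqMan qRT-PCR, ACTB/GAPDH/POLR2A norm; bidirectional fit vs DMSO.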

Read-out in assay [8]: HGF (gene 3082)
In words: LTEA_HepaRG_HGF: Life Technologies and Expression Analysis (LTEA) Assay for Hepatocyte Growth Facto (HGF) using HepaRG (AID 2283505). In outline:
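Read-out is HGF transcript level by qRT-PCR, normalized to three housekeeping genes, fitted bidirectionally against 0.5% DMSO vehicle. Human HepaRG cells received test chemicals for 48 h at up to 100 uM.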

Read-out in assay [9]: Insulin Like Growth Factor 1 (IGF1), IGF1 (gene 3479)
In words: LTEA_HepaRG_IGF1: Life Technologies and Expression Analysis (LTEA) Assay for Insulin Like Growth Factor 1 (IGF1) using HepaRG (AID 2283506). In outline: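 qRT-PCR readout of IGF1 mRNA, normalized to three housekeeping genes, after 48 h chemical exposure of HepaRG cells. Concentrations: 8-point half-log series, top 100 uM, 0.5% DMSO vehicle. Gain or loss fitted against DMSO baseline.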

Read-out in assay [10]: Intercellular Adhesion Molecule 1 (ICAM1), ICAM1 (gene 3383)
In words: LTEA_HepaRG_ICAM1: Life Technologies and Expression Analysis (LTEA) Assay for Intercellular Adhesion Molecule 1 (ICAM1) using HepaRG (AID 2283507). The procedure, abridged: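 Readout is qRT-PCR mRNA level, normalized to three housekeeping genes and fitted bidirectionally against 0.5% DMSO vehicle. Human HepaRG cultures received compound for 48 h, top concentration 100 uM with half-log dilutions.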

Read-out in assay [11]: Insulin-like growth factor-binding protein 1 (IGFBP1), IGFBP1 (gene 3484)
Put plainly: LTEA_HepaRG_IGFBP1: Life Technologies and Expression Analysis (LTEA) Assay for Insulin-like growth factor-binding protein 1 (IGFBP1) using HepaRG (AID 2283508). The procedure, abridged:
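Thawed HepaRG cells are plated for 48 h, switched to serum-free induction medium, then dosed in duplicate for another 48 h (100 uM top, half-log steps). Lysates in RLT go to qRT-PCR, and gain or loss of signal is fitted relative to vehicle.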

Read-out in assay [12]: Interleukin 6 (IL6), IL6 (gene 3569)
Put plainly: LTEA_HepaRG_IL6: Life Technologies and Expression Analysis (LTEA) Assay for Interleukin 6 (IL6) using HepaRG (AID 2283509). In outline:
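qRT-PCR read-out of IL6 transcript, normalized to three housekeeping genes, after 48 h chemical exposure of HepaRG cells; 8-point half-log series, top 100 uM, 0.5% DMSO vehicle. Bidirectional curve fitting against DMSO baseline.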

Read-out in assay [13]: Interleukin 6 Receptor (IL6R), IL6R (gene 3570)
In words: LTEA_HepaRG_IL6R: Life Technologies and Expression Analysis (LTEA) Assay for Interleukin 6 Receptor (IL6R) using HepaRG (AID 2283510). In outline: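 HepaRG, 48 h exposure, 8-pt half-log series, top 100 uM, 0.5% DMSO vehicle, duplicates. Read-out: TaqMan qRT-PCR of IL6R transcript, housekeeping-gene normalized. Gain or loss fitted relative to DMSO baseline.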

Read-out in assay [14]: Potassium channel subfamily K member 1 (KCNK1), KCNK1 (gene 3775)
In words: LTEA_HepaRG_KCNK1: Life Technologies and Expression Analysis (LTEA) Assay for Potassium channel subfamily K member 1 (KCNK1) using HepaRG (AID 2283511). The procedure, abridged: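 HepaRG, 48 h exposure, 8-pt half-log series top 100 uM, 0.5% DMSO vehicle, duplicates. Readout: KCNK1 transcript by qRT-PCR (Fluidigm array), housekeeping-normalized; bidirectional curve fit relative to DMSO baseline.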

Read-out in assay [15]: Keratin 19 (KRT19), KRT19 (gene 3880)
In words: LTEA_HepaRG_KRT19: Life Technologies and Expression Analysis (LTEA) Assay for Keratin 19 (KRT19) using HepaRG (AID 2283512). In outline:
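KRT19 transcript levels, measured by Fluidigm qRT-PCR against three housekeeping genes, are fitted for gain or loss of signal relative to DMSO. Human HepaRG cells receive test chemicals (top 100 uM, half-log steps, 0.5% DMSO) for 48 hours.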

Read-out in assay [16]: JUN Transcription Factor, JUN (gene 3725)
Put plainly: LTEA_HepaRG_JUN: Life Technologies and Expression Analysis (LTEA) Assay for JUN Transcription Factor using HepaRG (AID 2283513). The procedure, abridged:
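HepaRG, 48 h exposure, 8-pt half-log series top 100 uM, 0.5% DMSO, duplicate. JUN mRNA by qRT-PCR (Fluidigm), housekeeping-normalized (ACTB/GAPDH/POLR2A); bidirectional curve fit vs DMSO baseline.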

Read-out in assay [17]: Lipase C (LIPC), LIPC (gene 3990)
In words: LTEA_HepaRG_LIPC: Life Technologies and Expression Analysis (LTEA) Assay for Lipase C (LIPC) using HepaRG (AID 2283514). The procedure, abridged:
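HepaRG, 48 h exposure, 8-pt half-log series from 100 uM in 0.5% DMSO, duplicates. Readout: LIPC mRNA by Fluidigm qRT-PCR, housekeeping-normalized (ACTB/GAPDH/POLR2A). Gain or loss fitted bidirectionally against DMSO baseline.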

Read-out in assay [18]: Lipoprotein lipase (LPL), LPL (gene 4023)
In words: LTEA_HepaRG_LPL: Life Technologies and Expression Analysis (LTEA) Assay for Lipoprotein lipase (LPL) using HepaRG (AID 2283515). In outline: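 HepaRG, 48 h exposure, 8-pt half-log dilutions from 100 uM, 0.5% DMSO vehicle, duplicates; qRT-PCR (Fluidigm array) of LPL mRNA vs housekeeping genes; bidirectional curve fit relative to DMSO baseline.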

Read-out in assay [19]: MicroRNA 122 (MIR122), gene 406906
Put plainly: LTEA_HepaRG_MIR122: Life Technologies and Expression Analysis (LTEA) Assay for MicroRNA 122 (MIR122) using HepaRG (AID 2283516). Further: the transcript read is the microRNA miR-122. In outline: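 qRT-PCR read-out (TaqMan, Fluidigm array), normalized to three housekeeping genes; HepaRG cells dosed 48 h at 8 concentrations up to 100 uM in 0.5% DMSO, duplicate; gain or loss fitted against DMSO baseline.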

Active and inactive are the calls of the source. How the source made its calls: active means hit-call score of the fitted dose curve at least 0.9, where 1 is the maximum; inactive means score below 0.9.

Chain of Hypoxia-inducible factor 1-alpha (Homo sapiens) (Q16665 whole entry, looked up): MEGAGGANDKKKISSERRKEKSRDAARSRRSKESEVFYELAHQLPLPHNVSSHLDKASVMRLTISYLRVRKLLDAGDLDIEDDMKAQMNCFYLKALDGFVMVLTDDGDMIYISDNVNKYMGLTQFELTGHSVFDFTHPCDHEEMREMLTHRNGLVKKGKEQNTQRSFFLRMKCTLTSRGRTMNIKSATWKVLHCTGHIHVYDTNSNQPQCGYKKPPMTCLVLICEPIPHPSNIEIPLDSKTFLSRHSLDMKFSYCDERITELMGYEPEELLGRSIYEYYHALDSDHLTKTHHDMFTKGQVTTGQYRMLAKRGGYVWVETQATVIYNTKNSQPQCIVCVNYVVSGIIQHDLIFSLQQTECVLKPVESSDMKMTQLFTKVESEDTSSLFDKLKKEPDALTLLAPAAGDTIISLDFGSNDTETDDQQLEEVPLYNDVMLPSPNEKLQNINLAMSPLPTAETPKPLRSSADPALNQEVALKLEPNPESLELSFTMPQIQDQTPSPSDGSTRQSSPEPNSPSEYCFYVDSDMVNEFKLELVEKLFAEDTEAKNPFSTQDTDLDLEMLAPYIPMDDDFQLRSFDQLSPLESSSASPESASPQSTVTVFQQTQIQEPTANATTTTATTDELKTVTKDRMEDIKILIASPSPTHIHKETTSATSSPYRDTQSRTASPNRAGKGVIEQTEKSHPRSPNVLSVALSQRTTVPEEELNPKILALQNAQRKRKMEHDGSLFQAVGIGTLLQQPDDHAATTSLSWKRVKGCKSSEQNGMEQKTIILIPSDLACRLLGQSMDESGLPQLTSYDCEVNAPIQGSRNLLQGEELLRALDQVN

As to `CCCCCCC(CCCCCCCCCCC(=O)OCC(COC(C)=O)OC(C)=O)OC(C)=O` (centres undefined), the result in assay [1], in assay [2], in assay [3], in assay [4], in [5] and in assay [6] was inactive. The outcome in [7], in assay [8], in assay [9], in assay [10], in assay [11] and in assay [12] was inactive. The molecule was called inactive in assay [13], in [14], in assay [15], in assay [16], in assay [17] and in [18]. Also, in [19], the molecule was classed as inactive.
For orientation: AC50 means the concentration giving half of the maximal activity seen. Consider `CCCCc1nc2cccnc2n1Cc1ccc(-c2ccccc2-c2nnn[nH]2)cc1`, for which the molecule was called inactive in assay [1], in assay [2], in assay [3], in [4], in [5] and in assay [6]. Further, the outcome in assay [7], in assay [8], in assay [10], in [11], in [12] and in assay [13] was inactive. The call in assay [16], in [17], in [18] and in [19] was inactive. Further, the half-maximal activity concentration (AC50) in assay [9] is 50 µM (active).
Take `Cc1ccc(-c2cc(C(F)(F)F)nn2-c2ccc(S(N)(=O)=O)cc2)cc1`: the AC50 in assay [1] is 82.1 µM (active); in assay [2], 50 µM (active); in assay [3], 67.5 µM (active); in assay [7], 73.7 µM (active); in [9], 81.3 µM (active); in assay [10], 50 µM (active). The AC50 in assay [12] is 81.4 µM (active); in [16] it was 83.4 µM (active); in assay [18], 87.4 µM (active). Besides, the outcome in assay [4], in assay [5], in assay [6], in [8], in assay [11] and in [13] was inactive. In addition, the outcome in [14], in assay [15], in [17] and in assay [19] was inactive.
For `NCCOCCOCCN`, the outcome in assay [1], in assay [2], in assay [3], in assay [4], in assay [5] and in assay [6] was inactive. Moreover, the molecule was classed as inactive in [7], in assay [8], in assay [9], in assay [10], in [11] and in assay [12]. The molecule was called inactive in [13], in assay [14], in [15], in assay [16], in assay [17] and in [18]. The molecule was called inactive in assay [19].
